Test results taken from paper PMC4336329 (PLoS ONE, 2015).
Among all 310,000 compounds or so, about 14,000 (4.5%) showed an effect of 50% or more. Effects have a minus sign here. The sample holds strong results, similar compounds and a random draw of the others, so the mix is not that of the screen.

Biological target: human ether-à-go-go-related gene (hERG) potassium channel (human, UniProt Q12809)
Assay: primary screen, population patch clamp on CHO cells stably expressing hERG; higher = less effect of the substance
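Also: peak tail current of the secondary pulse compared with the same well before compound.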

human ether-à-go-go-related gene (hERG) potassium channel, sequence (Q12809 whole entry, looked up): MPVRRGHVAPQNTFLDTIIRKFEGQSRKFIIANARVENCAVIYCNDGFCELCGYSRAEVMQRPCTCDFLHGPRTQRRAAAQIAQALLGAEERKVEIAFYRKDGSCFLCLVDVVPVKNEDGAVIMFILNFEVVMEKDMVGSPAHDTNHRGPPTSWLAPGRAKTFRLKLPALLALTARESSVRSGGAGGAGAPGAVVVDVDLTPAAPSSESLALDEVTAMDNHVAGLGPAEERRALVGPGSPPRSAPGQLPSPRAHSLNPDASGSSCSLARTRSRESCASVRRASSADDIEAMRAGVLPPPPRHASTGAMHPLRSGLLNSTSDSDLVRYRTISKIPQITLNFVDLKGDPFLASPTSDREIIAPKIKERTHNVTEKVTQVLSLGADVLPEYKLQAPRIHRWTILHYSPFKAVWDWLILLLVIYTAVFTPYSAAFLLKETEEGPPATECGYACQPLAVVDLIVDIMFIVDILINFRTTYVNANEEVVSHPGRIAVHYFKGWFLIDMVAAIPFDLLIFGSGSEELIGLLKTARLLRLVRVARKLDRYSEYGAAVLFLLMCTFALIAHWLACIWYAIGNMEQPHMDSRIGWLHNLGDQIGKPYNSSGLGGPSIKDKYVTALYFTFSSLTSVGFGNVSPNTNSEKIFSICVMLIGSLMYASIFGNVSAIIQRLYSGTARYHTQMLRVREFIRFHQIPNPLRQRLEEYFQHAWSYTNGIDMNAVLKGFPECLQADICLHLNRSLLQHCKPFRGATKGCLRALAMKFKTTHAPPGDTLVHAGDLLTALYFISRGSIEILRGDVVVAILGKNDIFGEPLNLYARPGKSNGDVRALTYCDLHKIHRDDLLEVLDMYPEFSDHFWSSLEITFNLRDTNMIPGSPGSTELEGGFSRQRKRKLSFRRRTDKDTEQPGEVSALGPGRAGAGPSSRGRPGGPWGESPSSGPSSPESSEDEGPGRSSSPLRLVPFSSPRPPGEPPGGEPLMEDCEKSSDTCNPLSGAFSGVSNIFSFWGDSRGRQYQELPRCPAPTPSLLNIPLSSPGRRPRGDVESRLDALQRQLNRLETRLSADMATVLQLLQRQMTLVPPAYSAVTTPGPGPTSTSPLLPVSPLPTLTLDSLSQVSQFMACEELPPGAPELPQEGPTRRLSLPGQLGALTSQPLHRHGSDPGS

Row | SMILES | hERG current change (%, negative = inhibition) at 10uM [%]
1 | O=C(NC1CCCCCC1)c1ccc(CS(=O)(=O)Cc2ccc(F)cc2)o1 | 3.52
2 | CCOC(=O)c1c(C)n(-c2ccccc2)c2ccc(O)c(CN(C)C)c12.Cl | -30.7
3 | Cc1ccc(C)c(S(=O)(=O)N2CCN(C(=O)c3ccc(N4CCCC4)c([N+](=O)[O-])c3)CC2)c1 | -9.46
4 | COc1ccc(CN2CCN(C(=O)C3CCC(CNS(=O)(=O)c4ccc(C)cc4)CC3)CC2)c(OC)c1OC (centres unmarked) | -27.5
5 | Cn1cc(Cl)c(C(=O)NNC(=S)NC2CCCCC2)n1 | 15.4
6 | COc1ccc(C2CC3(CC(C)(C)NC(=S)N3)Oc3cc(O)cc(C)c32)cc1 (centres unmarked) | 14.6
7 | CCOC(=O)C1(Cc2ccc(Cl)cc2)CCN(C(=O)c2ccoc2)CC1 | -49.4
8 | O=C(Nc1nnc(-c2ccco2)s1)C1CC1 | -10.2
9 | COc1ccc(OCC(=O)N2c3ccc(C)cc3C3CN(C)CCC32)cc1 (centres unmarked) | -5.12
10 | CSc1nc2ccc(NC(=O)C3CCCO3)cc2s1 (centres unmarked) | -0.62
11 | O=C(CSc1ccsc1[N+](=O)[O-])NCCc1ccccc1 | 2.6
12 | COCCN(C(=S)Nc1cc(C)ccc1C)C(C)c1cccnc1 (centres unmarked) | -25.4
13 | COc1cccc(C(=O)C2CCCN(Cc3ccc4nsnc4c3)C2)c1 (centres unmarked) | -26
14 | COc1ccc2nc(C)c3cc(C)oc3c2c1 | -15.5
15 | COc1cccc2c1C(CO)N1C(C#N)C3CC(C(=O)O)C(C1C2)N3C (centres unmarked) | 12.3
16 | Cl.NCCC(=O)N1c2ccccc2Sc2ccc(Cl)cc21 | -10.8
17 | COc1cccc(OCCOCC(O)CN2CCN(Cc3ccc(Cl)cc3)CC2)c1.Cl (centres unmarked) | -72.3
18 | CCOc1ccc2nc(CN3CCN(Cc4ccccc4OCC)C(CCO)C3)ccc2c1 (centres unmarked) | -56.9
19 | COc1cccc(OC)c1C(=O)Nc1cc(C)on1 | 7.22
20 | CC(C)NC(=O)CCCc1cn(C)c2ccccc12 | 18.1
21 | COC(=O)c1ccc(C2c3c(oc4ccc(F)cc4c3=O)C(=O)N2CCO)cc1 (centres unmarked) | 3.74
22 | CCOC(=O)C1(C)/C(=N/Nc2ccccc2Cl)C(=O)C(=O)N1c1ccccc1 (centres unmarked) | 6.03
23 | O=C(c1ccc(F)cc1)N1CCCC(C(=O)N2CCCCC2)C1 (centres unmarked) | 16.5

Row | SMILES | hERG current change (%, negative = inhibition) at 10uM [%]
24 | CCN1C(=O)[C@H]2[C@@H](c3ccc(-c4ccc(OC)cc4)cc3)N[C@@](Cc3ccccc3)(C(=O)OC)[C@H]2C1=O.O=C(O)C(F)(F)F | 3.09
25 | CCCn1c2ccccc2c2nnc(SCC(=O)Nc3cc(C)on3)nc21 | -0.11
26 | Cc1cc(C)n2nc(SCC(=O)NC(=O)c3ccccc3Cl)nc2n1 | 0.516
27 | CC12CCC(=O)N1C(C(=O)NNC(=O)c1ccc(Br)cc1)CS2 (centres unmarked) | -8.4
28 | Oc1ccc(-c2nnc(Nc3ccccc3)c3ccccc23)cc1 | -58.9
29 | COc1ccc(N(CC(=O)NCc2cccnc2)S(=O)(=O)c2ccccc2)c(OC)c1 | -8.52
30 | CC1CN(Cc2ccc(C#N)cc2Cl)CC(C)O1.Cl (centres unmarked) | 0.479
31 | COc1ccccc1OCC(=O)N(Cc1nnc(-c2ccccc2Cl)o1)C1CC1 | -44.2
32 | Cc1cc(SCC(=O)OCC(=O)N2CCN(C(=O)c3ccco3)CC2)c(C)cc1Br | -50.2
33 | C/C=C\C(=O)Nc1cccc(C2=NOC3(C2)C[C@@H](C(N)=O)N(C(=O)CCCCC)C3)c1 (some centres unmarked) | -31
34 | Cc1nn(C)c(C)c1S(=O)(=O)N(CC(=O)NC1CCCCCC1)c1ccc(C(C)C)cc1 | -10.4
35 | CCCC1=C(C(=O)OCC)C(c2c(C)nn(-c3ccccc3)c2Cl)C(C#N)=C(N)O1 (centres unmarked) | -16.1
36 | COc1ccc(-c2cc(C(F)(F)F)nc(-n3cc(Cl)cn3)n2)cc1 | -18.5
37 | CCOc1ccc(NC(=O)C(C)Oc2ccc(C#N)cc2)cc1S(=O)(=O)N1CCCC1 (centres unmarked) | -62.1
38 | CCOC(=O)N1CCN(/C=C(\C#N)c2nc3ccccc3s2)CC1 | -58.5
39 | COc1ccc(S(=O)(=O)N(C)c2ccc(C(=O)NC3CCCC3)cc2)cc1 | -83.7
40 | Cc1ccc(C2N(c3ccc(Cl)cc3)C(=O)N3CCCN23)cc1 (centres unmarked) | -1.05
41 | Cc1cccc(OCC(=O)N/N=C/c2cc([N+](=O)[O-])ccc2N2CCOCC2)c1 | -9.73
42 | O=C(CN1CCN(C(=O)C2CCC2)CC1)Nc1ccc(F)cc1 | -69.9
43 | CCn1c(=O)c2ccccc2n(Cc2cccc(C)c2)c1=O | 3.93
44 | COc1cc(OC)c2c(C)cc(=O)oc2c1C(CCN1CCOCC1)c1ccc(N(C)C)cc1 (centres unmarked) | -28.5
45 | CSc1ccccc1C(=O)N1CCCC(CNC(=O)c2ccc(F)cc2)C1 (centres unmarked) | 15.3
46 | Cc1ccc(OCC(=O)Nc2ccc(CN3CCOCC3)cc2)cc1 | -9.4

Row | SMILES | hERG current change (%, negative = inhibition) at 10uM [%]
47 | O=c1c2ccccc2nc2n1C(CSc1ccccc1)CS2 (centres unmarked) | -19.6
48 | CCN1CCN(CCNC(=O)c2cc(Cl)c(NC(=O)C3=C(C)OCCS3)cc2OC)CC1 | -73.4
49 | CCOC(=O)c1c(C)[nH]c(C(=O)N/N=C/c2cc([N+](=O)[O-])ccc2O)c1C | 33.7
50 | CCCCCN(C(=O)CCC(=O)OCC(=O)c1ccc(F)c(F)c1)c1c(N)n(CCCC)c(=O)[nH]c1=O | -33.7
51 | CCOC(=O)c1c(C)[nH]c(C)c1C(=O)COC(=O)C1CCCN1S(=O)(=O)c1ccccc1F (centres unmarked) | -2.63
52 | CCOC(=O)C1(CCCc2ccccc2)CCN(C(=O)CCN2CCCCC2=O)CC1 | -62.8
53 | CCOc1cc(N2CCOCC2)c(OCC)cc1NC(=O)C1=NN(c2cccc(C)c2)C(=O)CC1 | -3.8
54 | COc1ccc(Cn2c(C)c(C)c(C#N)c2NC(=O)Nc2ccc(F)cc2)cc1 | -3.49
55 | COc1ccccc1C(=O)Nc1ccnn1C1CCN(CCCC2CCCC2)CC1 | -85.1
56 | COc1ccc(N(CC(=O)NCc2ccccc2)S(=O)(=O)c2c(C)n[nH]c2C)cc1 | -35.6
57 | CC(=O)Oc1cc2cccc(OC(C)=O)c(=O)c2c(OC(C)=O)c1OC(C)=O | 1.34
58 | CCN1C(=O)/C(=C/c2cc(C)n(C)c2C)SC1=Nc1ccc(OC)cc1 | 9.24
59 | O=C(N1CCCC1)N1CCN(S(=O)(=O)c2ccccc2)CC1 | 7.18
60 | COC(=O)C1=C(c2ccccc2)C[C@@H]2CC[C@H]1N2C(=O)NCc1cccc2ccccc12 | -12.2
61 | Cc1cc(OCC(=O)c2ccc(C(F)(F)F)cc2)n2cnnc2n1 | 5.8
62 | O=C(CSc1nnc(-c2ccncc2)n1Cc1ccco1)Nc1ccccc1F | -20.4
63 | COc1ccc(C(=O)NC2CC3CCCC(C2)N3Cc2ccccc2)c(OC)c1 (centres unmarked) | -26.5
64 | COc1ccc(OCCN2CCN(C(=O)c3ccc(OC(F)F)c(OC)c3)CC2)cc1 | -72.6
65 | O=C(NC(=S)Nc1ccc(CN2CCOCC2)cc1)c1ccc(-c2cccc(Cl)c2)o1 | 7.11
66 | N#Cc1ccccc1OCC(=O)OCCCOC(=O)COc1ccccc1C#N | 10.1
67 | Clc1ccc2oc(-c3ccccn3)nc2c1 | -0.352
68 | Cc1ccc(NC(=O)c2ccc3nc(N4CCOCC4)sc3c2)c(Cl)c1 | 6.14
69 | FC(F)(F)c1ccccc1CN1CCC(Cc2ccccc2)CC1 | 12

Row | SMILES | hERG current change (%, negative = inhibition) at 10uM [%]
70 | Cc1ccc(-n2c(SCC(=O)N3CCOCC3)nnc2-c2ccncc2)cc1C | -10.6
71 | CCOc1cccc(/C=C(/C#N)c2nc3ccccc3[nH]2)c1OCC(=O)O | 14.1
72 | O=C(Nc1ccc2c(c1)OCO2)Nc1ccc(Cl)cc1Cl | 9.53
73 | Cc1ccc(C)c(SCC(=O)Nc2nnc(-c3ccccc3)o2)c1 | 14.1
74 | O=C(NC1CC(=O)N(c2ccc3c(c2)OCCO3)C1)N1CCCCC1 (centres unmarked) | 12.4
75 | COc1ccc(C(c2nnnn2C2CCCCC2)N2CCN(c3ccccc3F)CC2)cc1 (centres unmarked) | 12.8
76 | Cn1nc(-c2ccccc2F)c2cc(C(=O)N3CCN(C(=O)c4ccco4)CC3)sc21 | -57.2
77 | O=C(N/N=C/c1cc([N+](=O)[O-])ccc1O)c1cc(-c2ccccc2)nc2ccccc12 | 12.3
78 | CCNC(=S)N(CCc1c(C)[nH]c2ccc(F)cc12)Cc1cccnc1 | -26.5
79 | O=C(NCCO)Nc1ccc2nsnc2c1 | -5.93
80 | Clc1ccc(OCCN2CCOCC2)cc1 | 17
81 | COCC(=O)Nc1c(C(=O)N2CCCC2)oc2ccccc12 | 1.46
82 | CCOC(=O)C1(CCc2ccccc2)CCN(C2Cc3ccccc3C2)CC1 | -64.8
83 | CC(=O)Nc1c(-c2ccccc2)nc2ccc(Cl)cn12 | 5.29
84 | CCC1Sc2ccccc2N(CC(=O)NC2CC2)C1=O (centres unmarked) | 7.59
85 | COc1ccc(C(=O)O)cc1S(=O)(=O)N(C)C | 16.6
86 | COc1ccc2c(CC(=O)NC(Cc3ccc(Cl)cc3)C(=O)O)cc(=O)oc2c1C (centres unmarked) | 3.13
87 | CC1CC(Nc2ccccc2N)=CC(=O)O1 (centres unmarked) | 11.7
88 | COc1ccc(OCC(=O)N/N=C(\C)CC(=O)Nc2cccc([N+](=O)[O-])c2)cc1 | -53.8
89 | COc1cc(OC)cc(C(=O)N2CCC(N3CCCCCC3)CC2)c1 | -5.77
90 | Cc1c(NC(=S)Nc2ccccc2)c(=O)n(-c2ccccc2)n1C | 32.9
91 | CCc1ccc2[nH]c(=O)c(CN(CC3CCCO3)C(=S)NCc3ccco3)cc2c1 (centres unmarked) | -21.6
92 | CN(C)CC/C=C1\c2cc(Cl)ccc2Sc2cc(F)c(F)cc21.Cl | 1.25
